Sampled rows, rich in hits. Any-hit rate of the full collection: about 0.77%.
RecA splice inh = Mtb RecA intein splicing inhibitors, primary screen, biochemical, fluorescence, HTS. AID 2221, 2009. inhibition, % (test concentration not listed). hit rate 0.75% among 290,000. Protein RecA (Mycobacterium tuberculosis (strain ATCC 25618 / H37Rv)), P9WHJ3. cell-free RecA intein splicing; in the data active = inhibition above about 30%;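 also: 0% = vehicle wells and 100% = reference inhibitor control wells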
Mtb RmlCD inh = M. tuberculosis RmlC/RmlD coupled enzyme inhibitors, primary screen, biochemical, compound mixtures, 384-well, from 1536-well plates | RmlC+RmlD coupled enzyme assay, percent inhibition; primary screen in compound mixtures | inhibition, % at 3.6 µM | hit rate 0.03% among 160,000 | AID 1533, 2009; in the data active = inhibition mostly above about 34%, no sharp cut-off
Target sequence (P9WH09 whole entry, looked up): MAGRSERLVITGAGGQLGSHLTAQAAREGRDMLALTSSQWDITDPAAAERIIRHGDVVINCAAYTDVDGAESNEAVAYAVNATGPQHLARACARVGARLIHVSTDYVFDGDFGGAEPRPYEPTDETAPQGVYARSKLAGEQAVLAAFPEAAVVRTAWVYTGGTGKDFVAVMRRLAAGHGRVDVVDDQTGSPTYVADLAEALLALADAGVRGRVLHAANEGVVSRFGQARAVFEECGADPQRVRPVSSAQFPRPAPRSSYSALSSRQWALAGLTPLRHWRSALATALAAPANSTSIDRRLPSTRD
Target sequence (P9WH11 whole entry, looked up): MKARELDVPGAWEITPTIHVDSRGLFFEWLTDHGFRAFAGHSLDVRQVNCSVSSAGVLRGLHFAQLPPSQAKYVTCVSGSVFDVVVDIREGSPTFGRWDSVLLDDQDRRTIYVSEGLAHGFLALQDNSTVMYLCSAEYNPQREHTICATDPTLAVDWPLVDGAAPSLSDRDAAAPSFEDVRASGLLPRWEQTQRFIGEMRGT
GFP chromophore = counter-screen: blocks GFP chromophore formation, dose response, counter-screen, biochemical, fluorescence, homogeneous; shares compounds with RecA splice inh; cell-free GFP chromophore formation; EC50, µM; hit rate 83% among 2,100; call rule not given here
Starred values were filed as active, the others as inactive.

Screening CN(CCC#N)C(=O)Cn1nc(Cc2ccncc2)c2ccccc2c1=O returned RecA splice inh 49.3* and GFP chromophore >38.
Screening O=C(CCl)c1ccc2c(c1)CCN2C(=O)C1CCCCC1 returned RecA splice inh 80.2*, Mtb RmlCD inh 36.3 and GFP chromophore >38.
Screening O=c1cc(-c2ccccc2)[nH]n1-c1ccc([N+](=O)[O-])cc1 returned RecA splice inh 45.7*, Mtb RmlCD inh -5.3 and GFP chromophore 30.4*.
Screening O=C(OCCN1CCN(c2ncc(C(F)(F)F)cc2Cl)CC1)c1ccc(F)cc1 returned RecA splice inh -1.2 and Mtb RmlCD inh -3.2.
Screening CN1CCN(Cc2cc(=O)oc3ccc(Cl)cc23)CC1 returned RecA splice inh 48.0*, Mtb RmlCD inh -3.8 and GFP chromophore >38.
`O=C1C2=C(c3ccccc31)[N+](=O)[C@@H]1CCCC[C@@H]1N2[O-]` gave Mtb RmlCD inh 8.0.
Screening O=C(Nc1ccc2nc3n(c(=O)c2c1)CCCCC3)c1cc([N+](=O)[O-])ccc1F returned RecA splice inh 26.4.
Screening CCOC(=O)c1c(C)oc2c1cc(O)c1ccccc12 returned RecA splice inh 5.7 and Mtb RmlCD inh -0.2.
Screening O=C(O)c1cccc(NC(=S)NC(NC(=O)c2cccc([N+](=O)[O-])c2)C(Cl)(Cl)Cl)c1 (stereo not given) returned RecA splice inh -4.8 and Mtb RmlCD inh 1.6.
`Cc1noc2ncnc(Sc3ccc(Br)cc3)c12` gave RecA splice inh 36.5*, Mtb RmlCD inh -8.1 and GFP chromophore 31.5*.
COc1ccc(N2C(=O)c3ccccc3C2=O)cc1 was read as RecA splice inh 1.8 and Mtb RmlCD inh -5.0.
For CC(NC(=O)Cn1cnnn1)c1cccc(C(F)(F)F)c1 (stereo not given) the results were RecA splice inh -4.9.
For Cc1nn(Cc2ccccc2)c2c1C(c1ccncc1)C(C#N)=C(N)O2 (stereo not given) the results were RecA splice inh 67.3* and GFP chromophore 18.4*.
`O=C(Nc1ccc2nc3n(c(=O)c2c1)CCCCC3)c1c(F)ccc([N+](=O)[O-])c1F` gave RecA splice inh 59.6* and GFP chromophore 24.6*.
`CC1=NN(c2cccc(F)c2)C(=O)/C1=C/c1ccc(N(C)C)cc1` gave RecA splice inh 0.7.
Screening O=S(=O)(Nc1c(O)ccc2ccccc12)c1ccc(F)cc1 returned RecA splice inh 95.4* and GFP chromophore 3.04*.
For CS(=O)(=O)c1ccc(Sc2nc3ccccc3[nH]2)c([N+](=O)[O-])c1 the results were RecA splice inh 0.9 and Mtb RmlCD inh -0.1.
`Oc1ccc(O)c2c1C1c3ccccc3C2c2ccccc21` gave RecA splice inh 43.8* and GFP chromophore 10.1*.
Screening CCOC(=O)c1c(C)oc2c1c1c(c3ccccc32)OCN(CCCC(=O)O)C1 returned RecA splice inh 89.7*, Mtb RmlCD inh 5.0 and GFP chromophore 19.9*.
C=CCOC(=O)C1=C(C)OC(N)=C(C#N)C1c1ccco1 (stereo not given) was read as RecA splice inh -1.5 and Mtb RmlCD inh -9.0.
O=C(CN1C(=O)NC2(CCOc3ccccc32)C1=O)Nc1ccc(F)c(F)c1F (stereo not given) was read as RecA splice inh 0.8 and Mtb RmlCD inh -7.8.
Screening COc1ccc(NC(=O)CSc2c3c(nc4cc(Cl)ccc24)CCCC3)cc1OC returned RecA splice inh -11.8, Mtb RmlCD inh -2.3 and GFP chromophore 29.1*.
CCCCc1nc(N2CCOCC2)c(C#N)c2c1CCCC2 was read as RecA splice inh 4.5 and Mtb RmlCD inh 0.1.
`CN(C1=C(N2CCCCC2)C(=O)c2ccccc2C1=O)c1ccccc1` gave RecA splice inh 25.3.
For C#CCOCCOCCOCCNc1nc(N2CCN(C(=O)CCCCCCCCCCNC(=O)[C@H](CO)n3cc(CCCSC)nn3)CC2)nc(N2CCN(C(=O)CCCCCCCCCCNC(=O)[C@H](CCCCN)n3cc(C[C@@H](C)CC)nn3)CC2)n1 the results were RecA splice inh 1.4.
`N#CC[C@H](Cc1ccccc1)N1CCN(CCc2ccccc2)CCC1=O` gave RecA splice inh -0.3.
Screening Cc1cc(Sc2nnc(N)s2)c2ccccc2n1 returned RecA splice inh 11.2 and Mtb RmlCD inh -3.2.
COc1ccc(C(C)=O)c(OC(=O)c2ccco2)c1 was read as RecA splice inh 9.9 and Mtb RmlCD inh 3.6.
`Cc1ccc(NC2=C(N3CCCCC3)C(=O)c3ccccc3C2=O)cc1` gave RecA splice inh 67.4* and GFP chromophore 9.52*.
Screening O=C(CCCn1cnc([N+](=O)[O-])n1)Nc1cccc2ccccc12 returned RecA splice inh 8.7 and Mtb RmlCD inh -8.3.
Screening CCC(=O)N(C1=C(NC)C(=O)c2ccccc2C1=O)C(C)C returned RecA splice inh 45.0*, Mtb RmlCD inh -3.4 and GFP chromophore 38.7*.
`CC1=NN(c2ccc(C)c(C)c2)C(=O)/C1=C/c1ccc2c(c1)n(C)c(=O)n2C` gave RecA splice inh -1.5 and Mtb RmlCD inh 3.1.
For O=C1CCc2ccccc2N1 the results were RecA splice inh -1.0.
`O=C(Cn1cnc2c(nnn2Cc2ccccc2F)c1=O)NCC1CCCO1` (stereo not given) gave RecA splice inh -2.1.
`O=C(C1CCN(S(=O)(=O)c2ccc(-n3cnnn3)cc2)CC1)N1CCN(c2ccccc2)CC1` gave RecA splice inh 1.1 and Mtb RmlCD inh 20.9.
`N#CC1=C(N)Oc2nc[nH]c(=O)c2C1c1cccs1` (stereo not given) gave RecA splice inh -2.4.
For CS/C(Nc1cc(Cl)ccc1Cl)=C(/C#N)C(=O)c1ccco1 the results were RecA splice inh 64.9*, Mtb RmlCD inh -2.1 and GFP chromophore 27.3*.
Screening Cc1cccc(N2CCN(C(=O)c3cc4c(=O)n(C)c5ccccc5c4n3C)CC2C)c1 (stereo not given) returned RecA splice inh -0.4.
c1ccc(-c2nnsc2-c2ccccc2)cc1 was read as RecA splice inh 2.2.
Screening Cc1ccc(C[n+]2c(-c3ccc(C)cc3)cc(-c3ccc(C)cc3)cc2-c2ccc(C)cc2)cc1 returned RecA splice inh 55.6* and GFP chromophore 14.2*.
COc1ccc(C(=O)N=C2SC3CS(=O)(=O)CC3N2Cc2ccc(OC)c(OC)c2)cc1 (stereo not given) was read as RecA splice inh 1.4.
Screening CN1CC=C2C(C#N)=C(N)C(C#N)(C#N)C(c3ccncc3)C2C1 (stereo not given) returned RecA splice inh -75.1 and Mtb RmlCD inh 36.3.
CCN(CC)CCN1C(=O)c2cccc3cc(N)cc(c23)C1=O was read as RecA splice inh 45.6*, Mtb RmlCD inh 2.5 and GFP chromophore 0.424*.
`COc1ccc(OC)c(-c2cc(C(=O)N3CCOCC3)no2)c1` gave RecA splice inh -2.8.

Assay outcomes: PubChem BioAssay, several laboratories
